Source: PubChem BioAssay AID1159580 (chemical genetic matrix, 2015)
Among all 5,500 compounds or so, about 2,000 (36%) were called active. Roughly 18% stayed inconclusive and do not appear here. Rule as the data show it: active = normalized growth mostly below about 0.91 (no sharp cut-off); inconclusive = no clear call, values can overlap the other calls; inactive = mostly above about 0.92. This is one part of the list.

Experiment: chemical genetic growth profiling, strain panel (AID 1159580);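 also: tested at 20 µM; growth read once vehicle control cultures reached saturation at 30 °C; 1 = growth at the plate median or of vehicle wells; lower values mean less growth of the strain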
Details: growth OD

Measured: normalized growth

COC(=O)c1ccc2c(c1)N(C)S(=O)(=O)CC2=O
inactive: S. cerevisiae deletion strains, locus YBR229C, strain ROT2, hits give low values 0.998 | S. cerevisiae deletion strains, locus YDL101C, strain DUN1, hits give low values 0.964 | S. cerevisiae deletion strains, locus YDR150W, strain NUM1, hits give low values 0.997 | S. cerevisiae deletion strains, locus YEL061C, strain CIN8, hits give low values 0.975 | S. cerevisiae deletion strains, locus YGR078C, strain PAC10, hits give low values 1 | S. cerevisiae deletion strains, locus YHR030C, strain SLT2, hits give low values 0.994 | S. cerevisiae deletion strains, locus YHR087W, strain rtc3, hits give low values 1 | S. cerevisiae deletion strains, locus YJR043C, strain POL32, hits give low values 1.02 | S. cerevisiae deletion strains, locus YJR075W, strain HOC1, hits give low values 1.01 | S. cerevisiae deletion strains, locus YLR039C, strain RIC1, hits give low values 0.989 | S. cerevisiae deletion strains, locus YLR058C, strain SHM2 (second series), hits give low values 1.01 | S. cerevisiae deletion strains, locus YLR085C, strain ARP6, hits give low values 0.853 | S. cerevisiae deletion strains, locus YLR262C, strain YPT6, hits give low values 0.998 | S. cerevisiae deletion strains, locus YML094W, strain GIM5, hits give low values 1 | S. cerevisiae deletion strains, locus YMR219W, strain ESC1, hits give low values 0.996 | S. cerevisiae deletion strains, locus YMR263W, strain SAP30, hits give low values 0.994 | S. cerevisiae deletion strains, locus YMR307W, strain GAS1, hits give low values 0.872 | S. cerevisiae deletion strains, locus YNL128W, strain TEP1, hits give low values 1.01 | S. cerevisiae deletion strains, locus YNL153C, strain GIM3, hits give low values 0.932 | S. cerevisiae deletion strains, locus YNL298W, strain CLA4 (second series), hits give low values 0.987 | S. cerevisiae deletion strains, locus YNL322C, strain KRE1, hits give low values 0.993 | S. cerevisiae deletion strains, locus YNR030W, strain Alg12, hits give low values 0.987 | S. cerevisiae deletion strains, locus YPL055C, strain LGE1, hits give low values 0.99 | S. cerevisiae deletion strains, locus YPL241C, strain CIN2, hits give low values 0.936 | S. cerevisiae deletion strains, locus YPR135W, strain CTF4, hits give low values 1.03 | S. cerevisiae strains, strain wild type, hits give low values 1.01
